Experimental data: paper PMC5540273 (PLoS ONE, 2017)

Tested on: T1, ARK5
T1 construct: gene NUAK1
Conditions: concentration: 1 μM, replicates: in singlicate; n = 1
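Also: KINOMEscan kinase panel screen.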

| SMILES | %Inh [%] |
| --- | --- |
| COC(=O)c1c(-c2ccccc2)c2cc(Br)ccc2c(=O)n1Cc1ccc(S(C)(=O)=O)cc1 | 11 |
| CCc1nc(-c2cccc(C)c2)c(-c2ccncc2)s1 | 17 |
| COc1cc(Nc2ccnc3ccc(C(F)(F)F)cc23)cc(OC)c1OC [GW577382] | 10 |
| COC(=O)c1c(-c2ccccc2)c2cc(C)ccc2c(=O)n1Cc1ccccc1 | 4 |
| CN1C(=O)C(Nc2ccccc2)=C(c2ccccc2)C1=O [SB-300079] | 0 |
| CCC(=O)c1c(-c2ccccc2)c2cc(Cl)ccc2c(=O)n1Cc1cc(C(=O)NC2CC2)n(C)n1 | 0 |
| Nc1ncnc2c1ncn2-c1ccc(Cl)cc1 [AH2635] | 0 |
| Cc1cccc(-c2cc(-c3c[nH]nc3-c3ccccn3)ccn2)c1 [GW679395] | 0 |
| CN1C(=O)C(Nc2cc(Cl)c(O)c(Cl)c2)=C(c2ccc(Cl)cc2)C1=O [SB-404321] | 0 |
| COc1cc2nccc(Nc3cccc(Oc4ccccc4)c3)c2cc1OC.Cl [GW284543] | 0 |
| CCCC(=O)Nc1n[nH]c2ncc(-c3cccc4ccccc34)cc12 [SB-642057] | 6 |
| COc1cccc(C2=C(N(C)c3ccccc3)C(=O)NC2=O)c1 [SB-334865] | 1 |
| COc1ccc(-c2cc3c(C)nc(N)nc3n([C@H]3CC[C@H](OCCO)CC3)c2=O)cn1 | 0 |
| Nc1ncnc2c1ncn2-c1cccc(F)c1 [SKF-97560] | 2 |
| CN(C)c1cc(-c2ccc3c(N)n[nH]c3c2)nc(N)n1 [GSK2219329] | 0 |
| COc1ccc(-n2cnc3c(N)ncnc32)cc1 [SKF-97236] | 0 |
| Cn1c(=O)c(F)c(Nc2ccc(I)cc2F)c2c(=O)n(OC[C@H](O)CO)cnc21 | 0 |
| COc1cc(Nc2nccc(N3CCC(NC(=O)C(C)c4ccc(Cl)cc4)C3)n2)cc(OC)c1OC (centres unmarked) [GSK1379757] | 34 |
| COc1cc2ncn(-c3cc(OCCCc4ccccc4)c(C(N)=O)s3)c2cc1OC [GSK205189] | 0 |
| Cc1cccc(-c2nc(Nc3ccc4c(cnn4C)c3)c3ccccc3n2)n1 [GW876731] | 5 |
| Nc1nc(N)c2nc(-c3ccccc3)[nH]c2n1 [SKF-12778] | 73 |
| Cl.c1ccc(Cn2cnc3cc(Nc4ncnc5ccccc45)ccc32)cc1 [GW272142] | 0 |
| Nc1nccc2scc(-c3ccc4c(c3)CCN4C(=O)Cc3ccccc3)c12 [GSK2576924] | 9 |
